From PubChem
NPSR antag = neuropeptide S receptor (human) antagonism, cAMP; 220,000 compounds, 1% hits; AID 1461; Q6W5P4; Potency, µM (titrated, usually from 38.3 µM), without a hit: at the top dose activity change, negative = inhibition, usual class: inhibitors; CHO-NPSR cells, cAMP TR-FRET, antagonist mode; note: nearly all actives have a fitted effect of over 50% in size
Target sequence (Q6W5P4 whole entry, looked up): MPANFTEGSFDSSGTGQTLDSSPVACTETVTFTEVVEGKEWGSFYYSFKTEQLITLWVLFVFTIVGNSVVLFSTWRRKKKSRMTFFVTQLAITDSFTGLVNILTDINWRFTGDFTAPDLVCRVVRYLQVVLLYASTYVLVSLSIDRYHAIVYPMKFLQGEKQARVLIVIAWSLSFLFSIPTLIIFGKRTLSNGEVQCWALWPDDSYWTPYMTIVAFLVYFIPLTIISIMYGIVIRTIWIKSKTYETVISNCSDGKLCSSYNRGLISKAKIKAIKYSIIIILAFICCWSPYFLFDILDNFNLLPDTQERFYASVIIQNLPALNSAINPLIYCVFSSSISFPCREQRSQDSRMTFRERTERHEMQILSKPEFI
Luc counter = Kinase-Glo luciferase inhibition (counter-screen); Kinase-Glo luciferase, ATP luminescence, 8 min; 200,000 compounds, 0.28% hits; AID 1379; Q27757; Potency, µM (doses to about 38.3 µM), inactives show at the highest dose activity change, negative = inhibition, usual class: inhibitors; note: nearly all actives have a fitted effect of over 60% in size
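Luminescence was the read-out, taken after 8-minute incubation at ambient temperature. Luciferase turned over luciferin with 10 uM ATP in imidazole pH 7.2 buffer containing KCl, MgCl2, Tween 20 and BSA.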
ERK EGF block = inhibitors of EGF-stimulated ERK signaling pathway | HEK293-V1b, EGF-stimulated phospho-ERK AlphaScreen | Potency, µM (highest dose often 11.5 µM), inactives show top-dose activity change, negative = inhibition, actives largely listed as inhibitors | 130,000 compounds, 0.41% hits;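 note: plate controls were stimulated vehicle wells for no effect and unstimulated vehicle basal for full effect; nearly all actives have a fitted effect of over 55% in size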
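Concentration-response of compounds against EGF-driven ERK phosphorylation in V1b-expressing HEK293 cells; 30 min preincubation, 5 min EGF, AlphaScreen detection; Normalized to DMSO basal and 25 nM EGF.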
IMPase Li inh = IMPase inhibition in cells with lithium potentiation | Potency, µM (top dose mostly 59.4 µM), for the others: at the highest dose activity, negative = IMPase inhibition, most hits filed as inhibitors | AID 1457 | CHO-M1 cells, IP1 TR-FRET (IP-One), carbachol + lithium | 210,000 compounds, 0.35% hits;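 note: IP1 builds up when IMPase is blocked and the TR-FRET signal falls; plate controls were basal vehicle for no effect and high inhibitor control for full effect; nearly all actives have a fitted effect of over 50% in size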
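Lithium-sensitised IP1 accumulation assay; M1-expressing CHO cells treated 30 min at 37C with compound. Competitive antibody detection by time-resolved FRET followed a 10 min room-temperature lysis step.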
* = called active by the depositor; ? = inconclusive; . = no result shown; [ ] = remark or other dose. An excerpt weighted towards active compounds, which were near 1.1% of everything screened. Calls come from the whole dose curve; as a rule, active = well fitted curve in the direction sought with a large enough effect; inconclusive = small, poorly fitted or top-dose-only effect, or another doubt; inactive = no such curve, though single readings can be large; an effect the other way counts as inactive or inconclusive. Unless noted, % is set by controls: 0 for no effect and ±100 for the full control effect; potency is the fitted concentration of half-maximal effect.

SMILES | NPSR antag | Luc counter | ERK EGF block | IMPase Li inh
C=C(C)C(=O)OCCCCCCCCCC | . | . | . | -12%
CCOc1ccc(OCC(=O)Nc2nccs2)cc1 | -4% | 11µM* | 2% | 15%
CC1=NN(c2ccc(Cl)cc2)C(=O)/C1=C\c1cccn1-c1ccc(S(N)(=O)=O)cc1 | -46% | 1% | 25µM* | 7%
O=C(CSc1ncccc1-c1nc2ccccc2[nH]1)N1CCN(c2ccccc2F)CC1 | 1%[46.1 µM] | -6% | . | 10µM*
COc1ccc(-n2c(C)cc(/C=C3/SC(=S)N(C)C3=O)c2C)cc1 | -9% | -2% | -6% | 5%
CCN(CC)S(=O)(=O)c1cccc(NC(=O)c2ccc(Br)cc2)c1 | -33% | 4% | 14µM* | 27%
COc1ccccc1C1CN(c2ccc(F)cc2F)N=C1c1cccs1 (centres undefined) | -10%[46.1 µM] | 2% | . | 14µM*
CCN1CCN(C(=O)c2cc(-c3cccnc3)nc3ccc(Br)cc23)CC1 | 13%[46.1 µM] | 2% | . | 13µM*
O=C(c1ccccc1)c1sc(N2CCCCCC2)nc1-c1ccccc1 | ? | 5% | . | 15%[38.3 µM]
O=C(COc1ccc(Cl)cc1)NCc1nnc(SCC(=O)Nc2ccccc2)o1 | -13%[46.1 µM] | 1% | . | 14%[38.3 µM]
CCOC(=O)C1CCN(Cc2ccc(O)c3ncccc23)CC1 | 2.5µM* | -1% | . | 0%[38.3 µM]
Cn1c2ccccc2c2c3c(c4c5ccccc5n(CCC#N)c4c21)CNC3=O | . | . | . | 3.5µM*
CCN1CCCC1CNC(=O)c1ccc(-n2c(=O)c(=O)[nH]c3ccccc32)cc1 (centres undefined) | . | -1% | . | .
c1ccc(-c2nc3cc4ccccc4cc3[nH]2)nc1 | -7%[46.1 µM] | 11µM* | . | 6%
O=C(CCBr)N1CCN(C(=O)CCBr)CC1 | . | -5% | -10% | -5%
Cc1nnc(NC(=O)CSc2nc(C(C)C)nc3ccccc23)s1 | 20%[46.1 µM] | 5% | . | 7.9µM*
Cc1cc(SCC(=O)O)nc2ccccc12 | -11% | 0% | 4%[57.5 µM] | -1%
COc1ccc(-n2nc([N+](=O)[O-])c(=NCCC3=CCCCC3)n2O)cc1 | -26% | 1% | 28µM* | 30%
CCOC(=O)c1sc2nc(C3CC3)cc(-c3ccc(F)cc3)c2c1N | -12%[46.1 µM] | 0% | . | 11µM*
CSC(=[SH+])N=N/C(=C1/C=CC=CN1)c1ccccn1.[Cu][Br] | . | -2%[7.66 µM] | . | 6%
CC1=C/C(=N\Nc2ccccc2[N+](=O)[O-])CC(C)(C)C1 | -6% | -8% | 13µM* | 6%
COCCCN1C(=O)C(=O)/C(=C(/O)c2ccc(OCC(C)C)cc2)C1c1cccnc1 (centres undefined) | 3%[46.1 µM] | -1% | . | ?
COc1ccc(OC)c(C2C(C(=O)c3cc4ccccc4o3)=C(O)C(=O)N2c2cc(C)on2)c1 (centres undefined) | ? | 0% | . | 11µM*
C[C@@H]1[C@H](C)CC[C@@]2(C(=O)O[C@H]3O[C@@H](CO[C@H]4O[C@@H](CO)[C@@H](O[C@H]5O[C@@H](C)[C@@H](O)[C@@H](O)[C@@H]5O)[C@@H](O)[C@@H]4O)[C@@H](O)[C@@H](O)[C@@H]3O)CC[C@]3(C)C(=CC[C@H]4[C@@]5(C)C[C@@H](O)[C@@H](O)[C@](C)(CO)[C@@H]5CC[C@@]43C)[C@@H]12 | . | 0%[17.1 µM] | 9%[25.7 µM] | 4%
N#Cc1cccc(NC(=O)N2CC[C@@]3(CCCN(C(=O)c4csnn4)C3)C2)c1 | . | -3% | -16% | 2%
SMILES | NPSR antag | Luc counter | ERK EGF block | IMPase Li inh
O=C1C=C(Nc2ccccc2C(=O)O)c2ccccc2C1=O | -42% | . | -2%[57.5 µM] | .
COc1cc2c(cc1OC)C(c1ccc(-c3ccc(Cl)cc3Cl)o1)=NCC2 | 7.9µM* | -2% | . | 12%[38.3 µM]
NC1(C(=O)O)C[C@H](C(=O)O)[C@H](C(=O)O)C1 (some centres undefined) | . | -2% | 9% | -1%
COc1cc(/C=C2\SC(=O)NC2=O)ccc1Oc1ccc([N+](=O)[O-])cc1[N+](=O)[O-] | 10µM* | 3% | 5% | 14%
CCSCCCC(=O)O | . | 0%[7.66 µM] | . | -7%
Cc1onc(-c2ccccc2)c1C(=O)N/N=C/C=C/c1ccccc1 | 17% | . | 18µM* | .
Cc1cc(C)n(-c2nc(Nc3ccccc3C(F)(F)F)nc(-n3nc(C)cc3C)n2)n1 | 0.32µM* | -3% | ? | 29%
c1ccc2nc(CC[C@@H]3CCCCN3)ccc2c1 | . | -8%[7.66 µM] | . | -2%
C/C(C[n+]1ccccc1)=N\N=C(N)N | . | -6%[7.66 µM] | . | 13%
C[n+]1c(/C=C/c2ccc3c(c2)OCO3)ccc2ccccc21 | 1% | -26% | -2% | 8%
CN(C)c1ccc(/C=C(\C#N)c2ccccn2)cc1 | 4% | 7.9µM* | 3% | 4%
CC(=O)c1cc2cc(O)ccc2o1 | -11%[46.1 µM] | -3% | . | 11µM*
CC(=O)Nc1cccc(NC(=O)c2cc(-c3cccnc3)nc3ccc(Br)cc23)c1 | -14%[46.1 µM] | -1% | . | 11µM*
O=C(O)CC(CC(=O)O)C(=O)O | . | -2%[7.66 µM] | . | -5%
NC(=O)CSc1ncnc2c1oc1ccccc12 | ? | 4% | . | 13µM*
COc1ccccc1OCC(O)Cn1c(=N)n(Cc2ccccc2)c2ccccc21 (centres undefined) | 4%[46.1 µM] | 0% | . | 10%[38.3 µM]
CCOC(=O)c1cnc(Nc2nc3ccccc3o2)nc1CSC(=S)N(CC)CC | 0.5µM* | -2% | -4% | 7%
COC(=O)c1nnc(C(=O)NCc2ccccc2)c2[nH]c3ccc(OC)cc3c12 | . | 0% | -2% | 17%
Cc1ccc(C(=O)Nc2nc3ccccc3s2)s1 | -39%[46.1 µM] | 13µM* | . | ?
C[C@@]12C=Cc3occc3C1CC[C@@]13C[C@@H](CCC12)[C@@](O)(CO)C3 (some centres undefined) | . | 4%[39.9 µM] | . | 16%
Cc1c(N=Cc2nc3ccccc3n2C)c(=O)n(-c2ccccc2)n1C | 1%[46.1 µM] | 11µM* | . | 11%[38.3 µM]
Cc1ccc(-c2nc(-c3ccccn3)no2)cc1Cl | -9%[46.1 µM] | 11µM* | . | -10%[38.3 µM]
Nc1cc2nsnc2cc1Br | 2.5µM* | -1% | . | ?
Cc1ccc(/C=C2/SC(=O)NC2=S)o1 | 13µM* | -2% | 1% | ?
O=C(N=Nc1c(O)[nH]c2ccccc12)c1ccc2c(c1)OCO2 | -47% | 10µM* | -6% | -1%
SMILES | NPSR antag | Luc counter | ERK EGF block | IMPase Li inh
C=CCOC(=O)NC(c1ccc(F)c(F)c1)C(C(C)=O)C(=O)OC (centres undefined) | . | -1% | -11% | 18%
Cc1ccc2cc(CCNC(=O)CC(C)(C)C)c(=O)[nH]c2c1C | -44% | 9% | 4% | 13µM*
COC(=O)NNC(=O)COc1ccc2ccccc2c1Br | -24% | -3% | 2% | ?
COc1cccc(-c2cc3nc(-c4ccccc4)cc(N4CCC5(CC4)OCCO5)n3n2)c1 | -16%[46.1 µM] | 0% | . | 11µM*
CN(C)/C=C1/C(=O)N(c2ccc([N+](=O)[O-])cc2)N=C1c1ccccc1 | -32% | -3% | -6% | 8%
C=CCSc1nc2ccccc2n1C(=O)/C=C/c1cc(OC)c(OC)c(OC)c1 | 2.5µM* | -3% | . | 27%[38.3 µM]
